Results: PubChem BioAssay
Calls of active or inactive are those of the source.

Columns and labels:
[1] = anti-His antibody binders, primary screen, artefact control for SMM control protein annotation, biochemical, small-molecule microarray, 635 nm fluorescence (AID 1128); conditions: anti-His Alexa647 antibody binding, higher = more signal;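 note: score merges feature fluorescence with signal-to-noise for each printed compound spot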
[2] = system: Human papillomavirus type 1a E7 protein (residues 1-88); assay: HPV1a E7 small-molecule binders, primary screen, biochemical, small-molecule microarray, residues 1-88, 635 nm (AID 1129); conditions: small-molecule microarray binding, fluorescence 635 nm; higher = more signal
[3] = target: Focal adhesion kinase 1 (Homo sapiens) (UniProt Q05397); assay: small-molecule microarray binders of FAK, primary screen, biochemical, 635/667 nm fluorescence, BSA, DTT (AID 1130); conditions: PTK2 binding, 635 nm fluorescence, higher = more signal;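 note: composite of spot emission at 667 nm and signal to noise over triplicate slides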
[4] = system: Fibrinogen (Alexa647-labelled); assay: fibrinogen binders on compound microarrays, profiling panel, artefact control for SMM control-protein annotation, biochemical, small-molecule microarray, 635/667 nm fluorescence (AID 1131); conditions: fibrinogen-A647 binding fluorescence, higher = more signal;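 note: z-score merges 667 nm fluorescence with per-spot signal-to-noise over triplicate slides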
[5] = target: Follistatin (Homo sapiens) (UniProt P19883); assay: follistatin binders on small-molecule microarrays, primary screen, biochemical, small-molecule microarray, 635/667 nm fluorescence (AID 1132); conditions: FST binding, 635 nm fluorescence, higher = more signal
[6] = target: Fibroblast growth factor 2 (Homo sapiens) (UniProt P09038); assay: FGF2 binders on small-molecule microarrays, primary screen, biochemical, small-molecule microarray, 635/667 nm fluorescence (AID 1133); conditions: small-molecule microarray binding, FGF2, fluorescence 635/667; higher = more signal
[7] = mitochondrial membrane potential change in A549 cells, profiling panel, cell-based, JC-1 fluorescence, basal, 24 h, 100 nL (AID 1138); conditions: higher = more signal;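 note: A549 lung adenocarcinoma cells under basal conditions with no added stimulus; test concentration not given here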
Lefty1 = Lefty1 binders on small-molecule microarrays, primary screen, biochemical, small-molecule microarray, 635/667 nm fluorescence (AID 1139); conditions: small-molecule microarray binding, fluorescence 635/667; higher = more signal
[8] = system: wheat germ agglutinin (Triticum aestivum), Alexa647-labelled; assay: wheat germ agglutinin binders on compound microarrays, profiling panel, artefact control for SMM control-protein annotation, biochemical, small-molecule microarray, 635/667 nm fluorescence (AID 1140); conditions: WGA-A647 binding, 635 nm fluorescence, higher = more signal;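 note: score merges 667 nm feature emission with signal to noise over triplicate slides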
[9] = target: Luciferin 4-monooxygenase (Photinus pyralis) (UniProt P08659); assay: firefly luciferase enzyme inhibitors, primary screen, biochemical, luminescence, purified enzyme, 2006 set (AID 1141); conditions: SteadyGlo luminescence, 30 min, higher = more signal, called active from +8 up or from −8 down;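 note: cell-free assay with purified firefly luciferase at 100 ng per well in PBS; test concentration not given here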
Sequence of Luciferin 4-monooxygenase (Photinus pyralis) (P08659 whole entry, looked up): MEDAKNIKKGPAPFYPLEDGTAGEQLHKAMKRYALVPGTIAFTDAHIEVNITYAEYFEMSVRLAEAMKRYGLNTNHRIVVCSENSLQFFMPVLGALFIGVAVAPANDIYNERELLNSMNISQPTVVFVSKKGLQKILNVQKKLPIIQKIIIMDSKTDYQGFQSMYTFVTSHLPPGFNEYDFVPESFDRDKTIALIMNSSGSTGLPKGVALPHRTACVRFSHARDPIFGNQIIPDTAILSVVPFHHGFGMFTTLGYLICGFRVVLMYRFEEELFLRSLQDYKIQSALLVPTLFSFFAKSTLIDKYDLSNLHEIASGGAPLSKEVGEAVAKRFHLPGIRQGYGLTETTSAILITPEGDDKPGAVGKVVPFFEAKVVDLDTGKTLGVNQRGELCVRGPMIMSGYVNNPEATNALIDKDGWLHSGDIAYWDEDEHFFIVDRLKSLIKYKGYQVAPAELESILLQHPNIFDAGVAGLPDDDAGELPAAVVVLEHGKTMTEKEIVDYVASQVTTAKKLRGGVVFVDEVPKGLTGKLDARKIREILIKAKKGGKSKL

Sequence of Follistatin (Homo sapiens) (P19883 whole entry, looked up): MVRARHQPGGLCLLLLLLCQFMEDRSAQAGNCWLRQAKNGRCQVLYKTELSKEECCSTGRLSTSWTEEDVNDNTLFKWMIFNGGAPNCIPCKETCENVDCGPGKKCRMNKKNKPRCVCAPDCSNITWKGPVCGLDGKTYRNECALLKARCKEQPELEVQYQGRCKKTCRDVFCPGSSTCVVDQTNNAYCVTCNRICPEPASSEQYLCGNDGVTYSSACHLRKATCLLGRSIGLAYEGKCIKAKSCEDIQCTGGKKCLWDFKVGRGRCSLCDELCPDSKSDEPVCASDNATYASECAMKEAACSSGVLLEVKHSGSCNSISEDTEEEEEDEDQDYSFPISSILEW
Sequence of Focal adhesion kinase 1 (Homo sapiens) (Q05397 whole entry, looked up): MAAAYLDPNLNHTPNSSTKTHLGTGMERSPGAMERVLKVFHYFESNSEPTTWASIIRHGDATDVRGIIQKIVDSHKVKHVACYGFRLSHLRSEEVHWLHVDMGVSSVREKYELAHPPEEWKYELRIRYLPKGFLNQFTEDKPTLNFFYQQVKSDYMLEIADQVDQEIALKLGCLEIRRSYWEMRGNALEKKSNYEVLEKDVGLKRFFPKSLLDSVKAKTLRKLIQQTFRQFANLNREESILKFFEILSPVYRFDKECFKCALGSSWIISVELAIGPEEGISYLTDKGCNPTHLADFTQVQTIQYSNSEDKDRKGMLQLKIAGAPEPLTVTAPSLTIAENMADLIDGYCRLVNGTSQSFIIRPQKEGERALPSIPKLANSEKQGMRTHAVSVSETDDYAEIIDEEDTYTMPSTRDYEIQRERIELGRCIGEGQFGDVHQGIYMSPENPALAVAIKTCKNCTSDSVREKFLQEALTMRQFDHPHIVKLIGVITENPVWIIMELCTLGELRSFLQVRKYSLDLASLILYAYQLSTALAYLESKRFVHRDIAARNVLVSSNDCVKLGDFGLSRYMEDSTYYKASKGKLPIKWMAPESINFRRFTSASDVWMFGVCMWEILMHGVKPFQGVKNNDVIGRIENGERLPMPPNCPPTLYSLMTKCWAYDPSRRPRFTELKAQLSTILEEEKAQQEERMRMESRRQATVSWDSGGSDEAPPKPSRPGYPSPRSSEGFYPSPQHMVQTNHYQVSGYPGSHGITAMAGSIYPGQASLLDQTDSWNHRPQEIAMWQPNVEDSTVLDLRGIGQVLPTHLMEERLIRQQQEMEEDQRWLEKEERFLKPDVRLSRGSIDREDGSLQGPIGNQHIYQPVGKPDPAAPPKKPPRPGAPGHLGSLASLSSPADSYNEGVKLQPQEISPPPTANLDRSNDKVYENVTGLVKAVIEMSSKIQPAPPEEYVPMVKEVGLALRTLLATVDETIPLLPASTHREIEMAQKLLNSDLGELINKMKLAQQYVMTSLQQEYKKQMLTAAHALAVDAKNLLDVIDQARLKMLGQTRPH
Sequence of Fibroblast growth factor 2 (Homo sapiens) (P09038 whole entry, looked up): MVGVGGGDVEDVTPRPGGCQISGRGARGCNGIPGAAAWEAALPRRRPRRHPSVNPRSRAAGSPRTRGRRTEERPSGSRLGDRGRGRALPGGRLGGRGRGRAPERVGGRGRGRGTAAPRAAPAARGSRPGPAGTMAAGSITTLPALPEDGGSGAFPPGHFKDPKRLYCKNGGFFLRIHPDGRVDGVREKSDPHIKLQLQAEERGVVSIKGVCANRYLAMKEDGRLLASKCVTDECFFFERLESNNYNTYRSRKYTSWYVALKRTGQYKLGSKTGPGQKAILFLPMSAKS

SMILES | composite z-score [1] | composite z-score [2] | composite z-score [3] | composite z-score [4] | composite z-score [5] | composite z-score [6] | z-score [7] | composite z-score (Lefty1) | composite z-score [8] | z-score [9]
O=C1NC(=O)C2C1C=CC(C(O)Cc1ccccc1)N2Nc1ccccn1 (stereo not given) | 0.596 | 0.45 | 0.116 | 0.353 | 0.194 | 0.512 | 1.78 | -0.174 | 0.639 | -0.523 (inactive)
COc1ccccc1CN1C(=O)c2ccccc2[C@@]2(Cc3ccccc3N(C(C)C)C2=O)[C@@H]1c1ccc(CO)cc1 | -0.166 | -0.263 | -0.0604 | -0.586 | -0.13 | -0.609 | 0.427 | -0.404 | 0.57 | -1.08 (inactive)
CC(C)(C)N1C(=O)[C@H]2[C@H]3[C@H](O)[C@H](O)CC(=NO[C@@H]4O[C@H](CO)[C@@H](O)[C@H](O)[C@H]4O)[C@@H]3CC[C@H]2C1=O | 1.14 | 1.08 | 1.04 | 0.747 | 1.09 | 0.762 | -0.0208 | 1.13 | 0.398 | 0.0997 (inactive)
O=C1[C@H]2[C@H]3[C@H](O)[C@H](O)CC(=NOC[C@@H](O)COCc4ccco4)[C@@H]3CC[C@H]2C(=O)N1c1ccc(F)cc1F | -0.0634 | 0.126 | -0.358 | -0.313 | 0.532 | 0.646 | -0.808 | 0.59 | -0.385 | 1.03 (inactive)
COC(=O)[C@H](C)NC(=O)CCC1CC(OC(=O)NCc2cccc3ccccc23)CC2(CCCC(COC(=O)NCC3CCCCC3)O2)O1 (stereo not given in full) | 0.876 | 1.22 | 0.234 | 0.986 | 0.591 | 1.4 | -0.25 | 1.09 | 0.487 | 0.925 (inactive)
CC(CCC(=O)OC[C@H]1O[C@H](C#Cc2ccccc2)C=C[C@@H]1Oc1ccc(C)cc1)=NOC[C@@H](O)COCc1ccco1 | -1.01 | -0.569 | -1.1 | -2.18 | -2.24 | -3.21 | -0.718 | -2.17 | -0.452 | -0.889 (inactive)
C[C@@H](c1ccccc1)N1C(=O)[C@H]2[C@H]3[C@H](O)C=CC(=O)[C@@H]3CC[C@H]2C1=O | 0.299 | 0.492 | -0.0464 | 0.392 | 0.503 | 0.104 | 0.107 | 0.752 | 0.204 | -0.62 (inactive)
CCOC(=O)[C@H](CC(C)C)NC(=O)CCC1CC(OC(=O)NCCc2ccc(F)cc2)CC2(CCCC(COC(=O)NCc3ccccc3)O2)O1 (stereo not given in full) | 0.49 | 1.17 | 0.212 | 0.538 | 0.693 | 0.936 | -0.692 | 1.04 | 0.422 | 0.629 (inactive)
COCCOC(=O)N1C(=O)[C@@]2(c3ccccc31)[C@H](C(N)=O)[C@H]1C(=O)O[C@H](c3ccccc3)[C@H](c3ccccc3)N1[C@@H]2c1ccccc1OCCO | 2.57 | 1.08 | 0.29 | 0.882 | 1.3 | 0.894 | 0.431 | 0.533 | 0.98 | -1.25 (inactive)
CCN1C(=O)[C@H]2[C@H]3[C@H](O)[C@H](O)CC(=NOCc4ccccc4)[C@H]3CC[C@H]2C1=O | -0.364 | 0.359 | 0.155 | 0.443 | 0.213 | 0.22 | -0.442 | 0.228 | -0.077 | 0.243 (inactive)
COc1cccc([C@H]2Oc3ccc(OC)cc3C(=NO[C@H](C)c3cn([C@@H]4COC[C@H]4O)nn3)[C@@H]2O)c1 | 0.899 | -0.949 | -0.624 | -0.0637 | -1.16 | -0.805 | -1.16 | -0.601 | 0.0665 | 0.825 (inactive)
COc1ccc(O[C@@H]2[C@H](O)CO[C@H]2C=CC#Cc2ccccc2)cc1 | 1.1 | -0.253 | -0.267 | 0.73 | 0.356 | 0.341 | -0.0963 | 0.407 | 0.535 | -0.391 (inactive)
CO[C@H]1COC(=O)[C@@H]2CCCN2C(=O)CC=C[C@@H](C)[C@H](OC)COC(=O)CC=C[C@@H]1C | -0.287 | -0.52 | -0.0405 | -0.624 | 1.36 | 1.21 | 1.59 | 1.62 | -0.705 | -1.87 (inactive)
CCOC(=O)CCN1C(=O)[C@H]2[C@H]3[C@H](O)C=CC(=O)[C@@H]3CC[C@H]2C1=O | 0.147 | 0.621 | 0.122 | 0.11 | 0.488 | 0.49 | 0.0322 | 0.345 | 0.307 | -0.371 (inactive)
CC(C)NC(=O)[C@@]1(c2ccc([N+](=O)[O-])cc2)CC(=O)N(CC23CC4CC(CC(C4)C2)C3)[C@@H]1c1ccc(CO)cc1I | 0.0833 | 1.14 | 0.457 | -0.206 | 1.06 | 0.444 | 1.01 | -0.167 | 0.403 | 0.355 (inactive)
CC(=O)OC[C@H]1O[C@H](CC=NOC[C@@H](C)[C@H](OCc2ccccc2)C(C)C)C=C[C@@H]1OC(C)=O | -1.2 | 0.284 | -0.351 | -0.344 | 0.264 | 0.155 | -1.02 | 0.752 | -0.21 | 1.34 (inactive)
CCOC(=O)[C@H](CC(C)C)NC(=O)CCC1CC(OC(=O)NCc2cccc3ccccc23)CC2(CCCC(COC(=O)NCCN3CCOCC3)O2)O1 (stereo not given in full) | 0.804 | 1.17 | 0.465 | 0.356 | 0.68 | 0.685 | 0.154 | 0.551 | 0.255 | 1.03 (inactive)

SMILES | composite z-score [1] | composite z-score [2] | composite z-score [3] | composite z-score [4] | composite z-score [5] | composite z-score [6] | z-score [7] | composite z-score (Lefty1) | composite z-score [8] | z-score [9]
C[C@H]1Cc2c(-c3ccccc3)nc3c(c2CO1)CN(CCOc1ccccc1)CC3 | 1.08 | 0.576 | 0.269 | 0.728 | 1.09 | 1.08 | 3.24 | 1.11 | 0.253 | -1.41 (inactive)
C[C@H]1CC[C@@H](C(=O)O)N[C@@H]1c1ccc(C#CCN(C)C)cc1 | 0.601 | 0.34 | 0.0583 | 0.54 | 0.682 | 0.453 | 1.04 | 0.343 | 0.117 | -0.931 (inactive)
CCOC(=O)CCN1C(=O)[C@H]2[C@H]3[C@H](O)[C@H](O)CC(=NNC(=O)OCc4ccc(OC)cc4)[C@@H]3CC[C@H]2C1=O | -0.0498 | 0.842 | 0.215 | 0.367 | 0.541 | 0.474 | 0.385 | 0.833 | 0.985 | 0.666 (inactive)
O=C1[C@H]2[C@H]3[C@H](O)[C@H](O)CC(=NOCc4ccccc4)[C@@H]3CC[C@H]2C(=O)N1C1CCCCC1 | 0.157 | -0.0419 | 0.179 | -0.303 | 0.207 | -0.45 | -0.134 | 0.348 | -0.0558 | 0.0264 (inactive)
COCCCNC(=O)[C@]1(CCC(=O)OC(C)(C)C)N=C(c2ccc(OCCCO)cc2)O[C@@H]1c1ccccc1N=[N+]=[N-] | 1.96 | 1.23 | 0.688 | 1.03 | 1.28 | 0.894 | 0.6 | 0.735 | 0.778 | -12 (active)
O=C(NN=C1C[C@@H](O)[C@@H](O)[C@@H]2[C@@H]3C(=O)N(c4cccc(Oc5ccccc5)c4)C(=O)[C@@H]3CC[C@@H]12)OCc1ccccc1 | -0.0621 | 0.0508 | 0.0623 | 0.81 | -0.0636 | -0.0953 | -0.0675 | 0.211 | 0.764 | 0.663 (inactive)
CC(=O)OC[C@H]1O[C@@H](ON=C[C@@H](C)[C@H](OCc2ccccc2)C(C)C)[C@H](OC(C)=O)[C@@H](OC(C)=O)[C@@H]1OC(C)=O | 0.133 | -0.19 | -0.0838 | -0.562 | -1 | 0.225 | 1.32 | -0.207 | -0.0716 | 0.0242 (inactive)
C=C(/C(=C/C[C@@H](OC(=O)c1ccncc1)c1ccc(OCCO)cc1)c1cnc2ccccc2c1)C(C)C | 1.03 | 1.13 | -0.616 | 0.806 | 1.43 | 1.17 | 0.809 | 1.5 | 0.976 | -2.06 (inactive)
CC(C)N1CC=CC23O[C@@H]4C=CCCOC(=O)C4[C@H]2C(=O)N(CCCCCCO)[C@@H]3C1=O (stereo not given in full) | -0.112 | -0.807 | -0.268 | -1.2 | -0.851 | -1.6 | 0.526 | -0.187 | -1.32 | -0.127 (inactive)
COC(=O)C1=C(C)[C@@H](O)[C@@H](C)[C@H](c2c(OC)c(OC)c(C)c(OC)c2OC)O1 | 0.174 | 0.113 | 0.132 | -1.27 | 0.194 | 0.236 | -0.485 | 0.475 | -0.611 | -0.0386 (inactive)
O=C1C[C@]2(c3ccc([N+](=O)[O-])cc3)C(=O)N(CCN3CCOCC3)c3cc(CO)ccc3[C@H]2N1CC12CC3CC(CC(C3)C1)C2 | -0.585 | 0.275 | 0.0816 | -0.724 | -0.377 | -1.54 | -0.869 | -0.424 | 0.551 | 0.959 (inactive)
COC(=O)[C@H]1COC(c2ccc(OCCCO)cc2)=N1 | -0.748 | -0.877 | -0.57 | -4.27 | 0.267 | 1.14 | -0.765 | -0.878 | 0.177 | -21.6 (active)
CC(C)C[C@@H]1NC(=O)[C@H]2C[C@@H](C(=O)NCCCCCCN(C)C)[C@@H](c3cccc(OCCO)c3)N2C1=O | 2.19 | 1.01 | 0.204 | 0.0478 | 1.3 | 1.6 | -0.0993 | 1.65 | 0.591 | -0.156 (inactive)
O=C1C[C@@H](O)[C@@H](O)[C@@H]2[C@@H]3C(=O)N(c4ccc(F)cc4F)C(=O)[C@@H]3CC[C@@H]12 | 0.408 | 0.709 | -0.246 | -0.518 | 0.312 | 0.294 | 0.245 | 0.379 | 0.044 | -0.9 (inactive)
COCCCNC(=O)[C@@]1(CCS(=O)(=O)c2ccccc2)N=C(c2ccc(OCCCO)cc2)O[C@H]1c1ccccc1 | 2.98 | 1.25 | 0.746 | 0.878 | 0.695 | 0.426 | 2.39 | -0.854 | 0.716 | -1.79 (inactive)
COCCOC(=O)N1C(=O)[C@@]2(c3cc(C#CC4(O)CCCCCC4)ccc31)[C@H](c1ccc(OCCO)cc1)N1[C@H](c3ccccc3)[C@H](c3ccccc3)OC(=O)[C@H]1[C@@H]2C(=O)NC[C@H](O)c1ccccc1 | 1.67 | 1.21 | 0.184 | 0.946 | 1.15 | 0.909 | -1.52 | 0.907 | 0.784 | -1.05 (inactive)
